Source: PubChem BioAssay
ST2 IL33 inh: inhibitors of human ST2 (IL1RL1) binding to IL-33; 78,000 compounds, 2.3% hits; AID 1259354; inhibition, % for hits at 17 µM; AlphaLISA ST2-Fc/biotin-IL-33 interaction, 1 h; Q01638; in the data active = inhibition above about 30%
Target sequence (Q01638 whole entry, looked up): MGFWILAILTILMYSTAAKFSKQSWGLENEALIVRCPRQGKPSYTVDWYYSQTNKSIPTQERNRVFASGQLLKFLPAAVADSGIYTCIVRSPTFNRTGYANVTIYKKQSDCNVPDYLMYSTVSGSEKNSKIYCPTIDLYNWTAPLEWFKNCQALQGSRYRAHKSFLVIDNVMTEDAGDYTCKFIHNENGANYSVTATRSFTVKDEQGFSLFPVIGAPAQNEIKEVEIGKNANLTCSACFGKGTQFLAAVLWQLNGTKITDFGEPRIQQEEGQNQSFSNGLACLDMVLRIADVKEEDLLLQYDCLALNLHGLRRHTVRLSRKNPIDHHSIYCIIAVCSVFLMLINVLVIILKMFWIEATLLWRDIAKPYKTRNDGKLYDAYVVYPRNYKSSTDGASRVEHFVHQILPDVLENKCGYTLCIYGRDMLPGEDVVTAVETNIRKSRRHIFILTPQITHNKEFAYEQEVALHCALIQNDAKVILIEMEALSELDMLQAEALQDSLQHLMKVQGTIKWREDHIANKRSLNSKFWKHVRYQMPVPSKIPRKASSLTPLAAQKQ
* hit, by the source's call; i = inactive. The sample as a whole holds a higher share of hits than the screen did.

SMILES	ST2 IL33 inh
O=C1Nc2ccccc2N(O)N1c1ccc([N+](=O)[O-])cc1	i
O=C(NCc1cccs1)c1cc(-c2ccc(Br)s2)nc2ccccc12	i
CCSc1nnc2c(n1)OC(c1ccc(C)s1)N(C(C)=O)c1ccccc1-2 (stereo not given)	i
Cc1ccc(S(=O)(=O)N2CCN(c3nc(C)cc(N4CCOCC4)n3)CC2)cc1	i
O=C(Nc1ccccc1O)c1ccc([N+](=O)[O-])cc1	i
COc1ccc(CC(=O)Nc2ccc(C)c([N+](=O)[O-])c2)cc1	i
Cc1cc(C)n(C2CC(=O)N(c3ccccc3)C2=O)n1 (stereo not given)	i
Cc1cccc(C(=O)n2nc(C)c(Sc3ccc([N+](=O)[O-])cc3)c2C)c1	30.0%*
COc1ccc(-c2n[nH]c(C)c2Oc2ccccc2)c(O)c1	i
COc1cc(OC)c2c(c1CC=C(C)C)O[C@H](c1ccccc1)CC2=O	i
COc1cccc(OCCOc2ccc(/C=C3/C(=O)N(c4ccccc4)N=C3C)cc2OC)c1	43.0%*
C/C(=C\c1nsc(Nc2ccc(Cl)cc2)n1)NCC1CCCO1 (stereo not given)	i
Cc1ccc(C)c(NS(C)(=O)=O)c1	i
O=C(NCCCc1nc2ccccc2[nH]1)C1CCCCC1	i
CC(CCN(C)Cc1ncc[nH]1)N1CCCC1 (stereo not given)	i
NC(=O)[C@H](Cc1ccccc1)N1CC[C@H]2CN(C(=O)C3CCCCC3)CC[C@H]2CC1=O	i
O=[N+]([O-])c1ccc(N2CCOCC2)cc1NCCCO	i
N#Cc1nc(COc2ccc(Cl)cc2)oc1N1CCCCC1	73.0%*
COc1cccc(OCC(=O)Nc2cc(N3CCCS3(=O)=O)ccc2C)c1	i
O=c1oc2ccccc2cc1C1=Nn2c(nnc2-c2ccccc2Br)SC1	i
CC1(C)C(=O)OC(c2ccccc2[N+](=O)[O-])C(C)(C)C1=O (stereo not given)	i
Cc1nn(CCNS(=O)(=O)NCc2ccccc2)c(C)c1Cl	i
COc1cc(/C=C2\SC(c3ccc(C)cc3)=NC2=O)cc(OC)c1O	80.0%*
CCc1ccc(S(=O)(=O)N=C2C=C(Nc3ccccc3)C(=O)c3ccccc32)cc1	79.0%*
Cc1cc(N(C)C)nc(Nc2ccc(NC(=O)CC3CCCC3)cc2)n1	i
SMILES	ST2 IL33 inh
C=CCn1c(CCCNC(=O)COc2ccccc2)nc2ccccc21	i
Cc1ccc(CCC(=O)N2CCC(Cn3cc(CO)nn3)CC2)cc1C	i
CCOC(=O)c1c(C)[nH]c(C(=O)N2C[C@H](N(C)C)C[C@H]2CO)c1C	i
CNC(=O)c1ccc(CN2CCCC(Nc3ccc(F)cc3)C2)o1 (stereo not given)	36.0%*
Cc1ccc(C)c(C(O)=C2C(=O)C(=O)N(CCN3CCOCC3)C2c2ccncc2)c1 (stereo not given)	i
Cc1nc2sccn2c1CN1CCC(n2cc(CCO)nn2)CC1	i
COc1ccc(-c2nc3s/c(=C\c4cc(C)c(O)c(C)c4)c(=O)n3n2)cc1	36.0%*
COc1cccc(NC(=O)NC[C@H]2O[C@@H](CO)[C@@H](O)[C@H]2N2CCC(C)CC2)c1	i
COc1ccc(Cc2ccc(OC)cc2)cc1	i
O=C1N=C(N2CCOCC2)S/C1=C/c1ccc(-c2ccccc2)o1	34.0%*
Clc1ccc2nc(-c3ccco3)c(Nc3ccc4c(c3)OCO4)n2c1	i
O=C(NCC1CCCO1)c1ccccc1Sc1ccc([N+](=O)[O-])cc1 (stereo not given)	i
COc1ncccc1C(=O)Nc1cnc2n1CCCC2	i
CC(Cc1cnccn1)NC(=O)c1cc(-c2ccccc2)nn1C (stereo not given)	i
CCc1ccc(CN2CCSCC2)cc1	i
Cc1c(C(=O)Nc2ccccc2[N+](=O)[O-])csc1-c1ccccc1	35.0%*
N#Cc1cccc(NC(=O)N[C@H]2[C@H](O)[C@@H](N3CCCC3)[C@@H]3OC[C@H]2O3)c1	i
COc1ccc(Br)cc1/C=C1\C(=O)N(c2cccc(Cl)c2)N=C1C	i
CCC(C)NC(=O)C1CC(=O)N(c2ccc(F)cc2)C1 (stereo not given)	33.0%*
CCN(C)c1ccc(/C=C2/C(=O)N(c3ccc(Cl)c(Cl)c3)N=C2C)cc1	30.0%*
Cc1ccc(S(=O)(=O)N=C2C=CC(=O)c3ccccc32)c(C)c1	61.0%*
O=C(O)Cc1cccc(-c2cccc3c2CCNC3)c1	i
CNc1nc(-c2cc(NC3CCNCC3)nc3[nH]ccc23)nc2c1CCC2	37.0%*
CN(c1ccccc1)c1ncnc(N)c1[N+](=O)[O-]	i
C=CCSc1nnc2c(n1)OC(c1ccc(O)c(OC)c1)Nc1ccccc1-2 (stereo not given)	i
SMILES	ST2 IL33 inh
COc1ccc(Nc2cc(C)nc(Nc3ccc(NC(=O)c4ccc(C(F)(F)F)cc4)cc3)n2)cc1	i
CC1=C(C(=O)OC2OC(COC3OC(CO)C(O)C(O)C3O)C(O)C(O)C2O)C(C)(C)CCC1 (stereo not given)	i
O=C1CC(NC2CCN(Cc3ccco3)CC2)CN1CCc1ccccc1 (stereo not given)	i
CC(C)c1nnsc1CNC(=O)C1CC(=O)N(Cc2ccccn2)C1 (stereo not given)	i
O=C1NC(=Nc2ccccc2Cl)SC1(CO)CO	i
Cc1cc(C(C)(C)C)ccc1OCCN1CCN(C)CC1	i
CC(=O)N(c1ccc2oc3c(c2c1)CCCC3)S(=O)(=O)c1cc([N+](=O)[O-])ccc1C	i
CCc1c(C)nn(C)c1NC(=O)c1cccc(CN2CCCC(C(N)=O)C2)c1 (stereo not given)	i
Cn1c(=O)c2c(nc(NCCOCCO)n2Cc2ccccc2Cl)n(C)c1=O	i
CC1=C(C(=O)OCc2ccccc2)C(c2ccco2)n2c(nc3ccccc32)N1 (stereo not given)	i
CC(C)(C)CC(=O)Nc1ccc(Nc2ccccc2)cc1	33.0%*
C1=C(c2cccc3ccccc23)N2CCN=C2S1	i
COc1ccc(-c2csc(=Nc3ccccc3)n2CCO)cc1F	48.0%*
CNC(=O)c1ccc(-c2cc(NCCN(C)C)nc3[nH]ccc23)o1	i
COc1ccccc1NC1=CC(=NS(=O)(=O)c2cccs2)c2ccccc2C1=O	90.0%*
COc1cc(/C=C2\C(=O)N(c3ccc(C(=O)O)cc3)N=C2C)cc(Cl)c1O	i
O=C(NCCCN1CCOCC1)N1c2ccccc2Sc2ccccc21	i
COc1ccc(OC)c(C2C(C(=O)Nc3ccccc3OC)=C(C)Nc3nc4ccccc4n32)c1 (stereo not given)	i
CN(C)CC1(O)CCCN(C(=O)c2c(F)cccc2F)C1 (stereo not given)	i
Cc1ccc(C23C[C@@H]4C[C@@H](CC(C(=O)Nc5ccc6c(c5)C(=O)N(C)C6=O)(C4)C2)C3)cc1	i
Cc1cccc(C(=O)N2N=C(c3cccc(Br)c3)CC2(O)C(F)(F)F)c1 (stereo not given)	i
Cc1c(C(=O)NC2CCCCC2)oc2ccc(S(=O)(=O)N3CCCC3)cc12	i
COc1ccc(-c2cc(C(=O)N3CC4(C)CC3CC(C)(C)C4)no2)cc1OC (stereo not given)	i
Cc1ccc2nc(-c3ccc(C)o3)c(Nc3ccccc3)n2c1	i
CC(=O)n1cc(/C=C2\N=C(c3ccc(Cl)cc3)OC2=O)c2cc(Br)ccc21	i
CN(C)CCNc1cc(-c2ccc(Cl)cc2F)c2cc[nH]c2n1	30.0%*
O=C(O)COc1cccc(CN2CCCC(N3CCCC3=O)C2)c1 (stereo not given)	i
CC(C)OC(=O)c1c(NC(=O)CSc2ncccn2)sc2c1CCCC2	i
